Experimental data taken from PubChem BioAssay (NCI).
The panel holds about 83,000 compounds, 20% with a hit somewhere; the sample as a whole holds those more often.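 Negative percent growth values reflect cell death: -40 means 40% of the cells present at the start died, and -100 means all died.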 Calls of active or inactive are those of the source. The calls were made as follows: active = growth percent below 10; inactive = the rest.

Key:
Test in all cases: NCI-60 one-dose screen, 48 h (100 = growth as untreated, 0 = no growth, -100 = all killed)
Settings in all cases: 10 µM unless noted
[1] = system: HCT-15 colon
[2] = system: HT29 colon
[3] = system: SNB-75 CNS
[4] = system: SNB-19 CNS
[5] = system: U251 CNS
[6] = system: PC-3 prostate
[7] = system: SK-MEL-5 melanoma
[8] = system: UACC-62 melanoma
[9] = system: LOX IMVI melanoma
[10] = system: SK-MEL-28 melanoma
[11] = system: SK-MEL-2 melanoma
[12] = system: EKVX NSCLC
[13] = system: SN12C renal
[14] = system: UO-31 renal
[15] = system: TK-10 renal
[16] = system: CAKI-1 renal
[17] = system: A498 renal
[18] = system: CCRF-CEM leukemia
[19] = system: MOLT-4 leukemia
[20] = system: ACHN renal

Measured: growth

O=C1c2cccc3cccc(c23)C(=O)N1N1C(=O)c2cccc3c(NC4CCCCC4)ccc(c23)C1=O
inactive: [1] 96.6% | [2] 95.9% | [3] 87.5% | [4] 89.1% | [5] 99.7% | [6] 83.6% | [7] 96.7% | [8] 83.5% | [9] 92.1% | [10] 100% | [11] 105% | [12] 89.3% | [13] 91.7% | [14] 66.3% | [15] 126% | [16] 79.9% | [17] 95.5% | [18] 89.1% | [19] 89.6%

COc1ccc(S(=O)(=O)n2cc(C3OC(c4cc(OC)c(OC)c(OC)c4)=NN3C(C)=O)c3ccccc32)cc1OC (stereo unspecified)
inactive: [1] 81.8% | [2] 110% | [3] 86% | [4] 85.7% | [5] 97.7% | [6] 80.3% | [7] 76.4% | [8] 72.8% | [9] 78.4% | [10] 110% | [12] 78.9% | [13] 88% | [14] 58.2% | [15] 94.9% | [20] 85.3% | [16] 76.2% | [17] 117% | [18] 73.4% | [19] 58.7%

Cc1ccc(S(=O)(=O)Oc2ccc(NC(=O)c3ccc(Cl)cc3)cc2)cc1
inactive: [1] 88.8% | [2] 94.9% | [3] 98.7% | [4] 94.2% | [5] 97.1% | [6] 93.2% | [7] 99.9% | [8] 95.8% | [9] 95.1% | [10] 108% | [12] 91.3% | [13] 96.1% | [14] 91.6% | [15] 92.5% | [20] 102% | [16] 100% | [17] 93.9% | [18] 104% | [19] 104%

COc1ccc(CN2c3ccccc3CCc3ccccc32)cc1F
active: [2] 1.59% | [17] -6.65% | [18] 4.49%
inactive: [1] 24.9% | [3] 23.2% | [4] 39% | [5] 21.1% | [6] 24.1% | [7] 19.8% | [8] 24.8% | [9] 50.2% | [10] 50.8% | [12] 41.1% | [13] 39.1% | [14] 43.2% | [15] 62.7% | [20] 35.6% | [16] 29.7% | [19] 16.2%

O=C(Nc1c2ccccc2nc2ccccc12)c1ccccc1CN1C(=O)c2ccccc2C1=O
active: [14] 6.41% | [17] -18.9%
inactive: [1] 19.2% | [2] 11.2% | [3] 60.1% | [4] 32.9% | [5] 27.1% | [6] 37.2% | [7] 39.5% | [8] 58.8% | [9] 22% | [10] 56.7% | [12] 43.1% | [13] 34.6% | [15] 45.6% | [20] 10.8% | [16] 19.1% | [18] 40.8% | [19] 14.9%

CCN1C(=O)N(CC)C2Nn3c(s/c(=C\c4ccc([N+](=O)[O-])cc4)c3=O)=NC21 (stereo unspecified)
inactive: [1] 61.6% | [2] 109% | [3] 82% | [4] 89.3% | [5] 80.3% | [6] 16% | [7] 93.4% | [8] 75.6% | [9] 94.2% | [10] 78.4% | [11] 110% | [12] 73.3% | [13] 79.7% | [14] 55.1% | [15] 69.9% | [16] 79.8% | [17] 53.2% | [18] 40.6% | [19] 61.7%

CCOC(=O)C1=C(N)Oc2c(sc3c(C)cccc23)C1c1ccc(Cl)cc1 (stereo unspecified)
inactive: [1] 15% | [2] 14.8% | [4] 28.1% | [5] 31.7% | [6] 16.6% | [7] 39.5% | [8] 12.1% | [9] 36.2% | [10] 53.6% | [12] 48.3% | [13] 38.6% | [14] 38.5% | [15] 78.7% | [20] 39.5% | [18] 17% | [19] 32.9%
active: [3] -9.45% | [16] 2.8% | [17] 3.91%

C(=N/Nc1ncnc2nc[nH]c12)/c1ccccn1
inactive: [1] 35.4% | [2] 58.8% | [3] 75.5% | [4] 53.8% | [5] 32.6% | [6] 31% | [7] 16.9% | [8] 27% | [9] 19.1% | [10] 49.1% | [11] 71.5% | [12] 24.9% | [13] 36.6% | [15] 56.1% | [17] 55% | [18] 23.7% | [19] 22.2%
active: [14] 3.16% | [16] -25.4%

COc1ccc2sc3c(NCCO)nc4ccccc4c3c(=O)c2c1
inactive: [1] 81% | [2] 101% | [3] 103% | [4] 95.4% | [5] 93.1% | [6] 91.4% | [7] 93.7% | [8] 94.5% | [9] 88% | [10] 122% | [11] 107% | [12] 70.3% | [13] 96.6% | [14] 79.4% | [15] 103% | [16] 90.5% | [17] 48.7% | [18] 75.3% | [19] 89.3%

COc1ccc2c(c1)/C(=C/c1sc(=S)n(Cc3ccco3)c1O)C=N2
active: [3] 1.19% | [17] -9.18%
inactive: [1] 17.8% | [2] 15.8% | [4] 44.5% | [5] 37% | [6] 61.6% | [7] 52.2% | [8] 38.9% | [9] 35.9% | [10] 47.4% | [11] 27% | [12] 60.2% | [13] 32.7% | [14] 58.6% | [15] 77.6% | [18] 18.3% | [19] 29.2%

Cc1cc(=O)[nH]c(=O)n1Cc1cn(-c2c3ccccc3nc3ccccc23)nn1
inactive: [1] 79.2% | [2] 113% | [3] 103% | [4] 87.3% | [5] 88.3% | [6] 97.3% | [7] 78.9% | [8] 85.2% | [9] 15.2% | [10] 75.6% | [11] 107% | [12] 103% | [13] 88.7% | [14] 82.6% | [15] 96.1% | [16] 91% | [17] 101% | [18] 64.7% | [19] 48.5%

COc1cc(/C=C/c2ccccc2)cc(OC)c1
inactive: [1] 91% | [2] 90.4% | [3] 93.1% | [4] 98.7% | [5] 84.1% | [6] 94.6% | [7] 96.5% | [8] 83.4% | [9] 84.8% | [10] 111% | [11] 93.7% | [12] 78.9% | [13] 100% | [14] 80.1% | [15] 95.9% | [16] 81.3% | [17] 88.7% | [18] 108% | [19] 89.3%

O=C(/C=C/c1sc(Cl)nc1Cl)c1ccc(F)cc1
inactive: [1] 31.2% | [2] 84.5% | [3] 92.5% | [4] 90.8% | [5] 40.4% | [6] 88.5% | [7] 93.6% | [8] 93.3% | [10] 97.2% | [12] 88.8% | [13] 45.1% | [14] 85.4% | [15] 103% | [20] 22.4% | [16] 88.2% | [17] 91.9% | [18] 37.5% | [19] 48.5%
active: [9] 0.0946%
